Five compounds from PubChem BioAssay can be followed below.

In assay [1] the test system is Human papillomavirus type 1a protein E7 (residues 44-93). The assay can be described thus: HPV1a E7 fragment binders on microarrays, primary screen, biochemical, small-molecule microarray, residues 44-93, 635 nm fluorescence (AID 1108).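 Also: E7 fragment applied at 1 µg/mL in TBST for 1 h at 4 C; score combines spot fluorescence with its signal to noise ratio.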 As to conditions: small-molecule microarray binding, fluorescence 635 nm; higher = more signal.
Assay [2] is described as follows: modulators of HCV replicon luciferase signal, primary screen, HCV replication inhibitor project, Huh7 cells, luciferase reporter (AID 1109).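 Also: huh7 hepatoma cells harbouring a luciferase neomycin HCV replicon reporter; luciferase luminescence as measure of HCV replicon replication; test concentration not given here.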 As to conditions: 48 h, higher = more signal. On the technique in general: In antiviral work, replicon cells carry a viral genome segment that copies itself.
Assay [3] deals with Left-right determination factor 2 (Homo sapiens) (UniProt O00292). Kind of assay: LEFTY2 binders on small-molecule microarrays, primary screen, biochemical, small-molecule microarray, 635 nm fluorescence scan (AID 1110). As to conditions: LEFTY2 binding, higher = more signal.
The target of assay [4] is Calmodulin-1 (Homo sapiens) (UniProt P0DP23). Kind of assay: CALM1 binders on microarrays, EGTA buffer, profiling panel, biochemical, small-molecule microarray, Cy5-labelled CALM1 (AID 1111).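 Also: labelled calmodulin applied in Tris saline Tween buffer holding calcium plus EGTA and DTT.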 As to conditions: Cy5-CALM1 binding fluorescence, higher = more signal.
For assay [5] the target is unchanged. Kind of assay: calcium-bound CALM1 binders on microarrays, profiling panel, artefact control for SMM control-protein annotation, biochemical, small-molecule microarray, Cy5-labelled CALM1, plus calcium (AID 1112).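 Also: score merges spot fluorescence with signal to noise from triplicate slides.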 As to conditions: Cy5-CALM1 binding fluorescence, higher = more signal.
A short description of assay [6]: small-molecule microarray binders of probe aWnt5a, primary screen, biochemical, biotinylated probe, 635/667 nm fluorescence (AID 1113).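 Also: score merges 667 nm fluorescence intensity with signal-to-noise per printed feature.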 As to conditions: higher = more signal.
The nature of assay [7]: small-molecule microarray binders of probe aShh, primary screen, biochemical, biotinylated probe, 635/667 nm fluorescence (AID 1114).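 Also: probe is biotin-labelled aShh protein from a stem cell growth factor screen; measures binding of labelled protein to compounds printed on the slide; score merges feature fluorescence at 667 nm with signal-to-noise.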 As to conditions: higher = more signal.
Assay [8] can be described thus: small-molecule microarray binders of probe aNog, primary screen, biochemical, biotinylated probe, 635/667 nm fluorescence (AID 1115).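 Also: probe is biotinylated aNog protein used at 0.15 µg/mL for 1 h at 4 C; z-score combines 667 nm fluorescence of each spot with its signal to noise.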 As to conditions: higher = more signal.
For assay [9], the target named is Torsin-1A-interacting protein 1 (Homo sapiens) (UniProt Q5JTV8). The assay can be described thus: LAP1 binders from COS7 cell lysate, primary screen, small-molecule microarray, 635/667 nm fluorescence (AID 1116). As to conditions: COS7-hLAP1 lysate binding, 635 nm fluorescence, higher = more signal.
Assay [10] addresses Alpha-bungarotoxin (Bungarus multicinctus) (UniProt P60615). The assay can be described thus: alpha-bungarotoxin binders on microarray, profiling panel, artefact control for SMM control protein annotation, biochemical, small-molecule microarray, Alexa647 label, 635/667 nm fluorescence (AID 1117). As to conditions: alpha-BTX-A647 binding fluorescence, higher = more signal.
In the next assay the target is Albumin (Bos taurus) (UniProt P02769). The assay can be described thus: bovine serum albumin binders on microarray, profiling panel, artefact control for SMM control protein annotation, biochemical, small-molecule microarray, Alexa647 label, 635/667 nm fluorescence (AID 1118).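 Also: score merges 667 nm emission intensity and signal-to-noise per printed compound spot.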 As to conditions: BSA-A647 binding, fluorescence 635 nm, higher = more signal.
A short description of assay [11]: small-molecule microarray binders of probe aXIP, primary screen, biochemical, NeuroSMM set, 635/667 nm fluorescence (AID 1119).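 Also: probe is the protein aXip251-270 applied at 1 µg/mL to compound-printed slides; binding of probe to printed compounds measured as 667 nm fluorescence plus signal to noise.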 As to conditions: higher = more signal, called active from +8 up or from −8 down.
A short description of assay [12]: small-molecule binders of probe aNOTCH3, primary screen, biochemical, small-molecule microarray, 635/667 nm fluorescence (AID 1120).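 Also: probe is a biotin-tagged antibody raised against NOTCH3 rather than NOTCH3 protein; score merges spot fluorescence near 667 nm with spot signal to noise.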 As to conditions: higher = more signal.
Assay [13] in a line: small-molecule binders of probe aNOTCH2, primary screen, biochemical, small-molecule microarray, 635/667 nm fluorescence (AID 1121).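 Also: score merges feature fluorescence read at 667 nm with its signal to noise.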 As to conditions: higher = more signal.
Assay [14] concerns the target Carbonic anhydrase 2 (Homo sapiens) (UniProt P00918). The assay can be described thus: CAII small-molecule binders, profiling panel, biochemical, small-molecule microarray, Alexa647-labelled CAII (AID 1122). As to conditions: CAII-A647 binding fluorescence, higher = more signal.
Assay [15] in a line: COS7 lysate on small-molecule microarray, probe aHis, 635 nm (AID 1123).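 Also: z-score combines 667nm fluorescence intensity with signal-to-noise per printed compound spot.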 As to conditions: COS7 cell lysate, fluorescence, higher = more signal.
The nature of assay [16]: compound binding in COS7 lysate, probe aLAP1, primary screen, cell lysate, small-molecule microarray (AID 1124).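 Also: lysate comes from COS7 cells expressing LAP1 and is applied at 0.3 µg/mL; score merges spot fluorescence near 667 nm with signal-to-noise over triplicate slides.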 As to conditions: probe aLAP1, fluorescence, higher = more signal.
The next assay has as its system Sam68 (KHDRBS1). Kind of assay: Sam68 small-molecule binders, primary screen, biochemical, small-molecule microarray, 635 nm fluorescence (AID 1125).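 Also: score merges 667 nm channel intensity with signal to noise over triplicate slides.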 As to conditions: small-molecule microarray binding, higher = more signal.
For assay [17], the system named is Chordin-like protein 2 (CHRDL2). The assay can be described thus: CHRDL2 small-molecule binders, primary screen, biochemical, small-molecule microarray, 635 nm fluorescence (AID 1126).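 Also: printed compound slides probed with Chrdl2 protein at 4 µg/mL for 1 h at 4 C; score merges 667 nm emission intensity with signal to noise over three replicate slides.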 As to conditions: small-molecule microarray binding, fluorescence 635 nm; higher = more signal.
The target of assay [18] is Concanavalin-A (Canavalia ensiformis) (UniProt P02866). Kind of assay: ConA small-molecule binders, primary screen, artefact control for SMM control protein annotation, biochemical, small-molecule microarray, Alexa647 label, 635 nm (AID 1127).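 Also: z combines 667 nm emission intensity with signal-to-noise across three replicate slides.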 As to conditions: ConA-A647 binding fluorescence, higher = more signal.

Calls of active or inactive are those of the source.

Chain of Concanavalin-A (Canavalia ensiformis) (P02866 whole entry, looked up): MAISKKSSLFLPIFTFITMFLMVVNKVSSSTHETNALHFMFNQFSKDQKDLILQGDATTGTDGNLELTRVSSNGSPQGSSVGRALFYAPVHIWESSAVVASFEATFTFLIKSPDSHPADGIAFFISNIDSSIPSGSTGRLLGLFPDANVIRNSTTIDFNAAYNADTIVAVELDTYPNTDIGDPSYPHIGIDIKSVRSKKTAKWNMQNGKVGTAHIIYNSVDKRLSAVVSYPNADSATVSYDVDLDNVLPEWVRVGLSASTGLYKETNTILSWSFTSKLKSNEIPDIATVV
Chain of Torsin-1A-interacting protein 1 (Homo sapiens) (Q5JTV8 whole entry, looked up): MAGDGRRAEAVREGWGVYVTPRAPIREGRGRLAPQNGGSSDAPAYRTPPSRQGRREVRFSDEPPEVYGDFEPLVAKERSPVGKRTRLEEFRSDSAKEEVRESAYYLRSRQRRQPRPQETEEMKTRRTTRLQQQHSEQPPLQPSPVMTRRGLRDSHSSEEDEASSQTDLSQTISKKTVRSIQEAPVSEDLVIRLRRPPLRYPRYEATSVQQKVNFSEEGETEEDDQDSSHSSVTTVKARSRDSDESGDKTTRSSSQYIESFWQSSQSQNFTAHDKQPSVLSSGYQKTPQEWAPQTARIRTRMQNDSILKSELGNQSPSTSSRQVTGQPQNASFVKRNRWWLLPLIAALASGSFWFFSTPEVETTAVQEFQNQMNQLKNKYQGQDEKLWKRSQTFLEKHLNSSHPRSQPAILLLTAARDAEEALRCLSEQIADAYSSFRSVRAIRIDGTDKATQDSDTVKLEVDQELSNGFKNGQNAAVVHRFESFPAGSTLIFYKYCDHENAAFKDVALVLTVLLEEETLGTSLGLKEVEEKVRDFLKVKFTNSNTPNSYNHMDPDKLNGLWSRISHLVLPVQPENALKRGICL
Chain of Left-right determination factor 2 (Homo sapiens) (O00292 whole entry, looked up): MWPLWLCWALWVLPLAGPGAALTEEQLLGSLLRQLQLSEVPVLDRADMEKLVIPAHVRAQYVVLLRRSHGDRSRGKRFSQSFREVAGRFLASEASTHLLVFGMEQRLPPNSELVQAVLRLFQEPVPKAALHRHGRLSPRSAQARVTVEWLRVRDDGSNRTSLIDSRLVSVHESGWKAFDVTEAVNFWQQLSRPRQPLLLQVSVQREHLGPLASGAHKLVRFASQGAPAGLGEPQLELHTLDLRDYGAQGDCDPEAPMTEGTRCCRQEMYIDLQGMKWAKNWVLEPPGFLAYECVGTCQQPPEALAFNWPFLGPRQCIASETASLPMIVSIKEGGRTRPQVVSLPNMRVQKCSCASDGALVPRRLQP
Chain of Alpha-bungarotoxin (Bungarus multicinctus) (P60615 whole entry, looked up): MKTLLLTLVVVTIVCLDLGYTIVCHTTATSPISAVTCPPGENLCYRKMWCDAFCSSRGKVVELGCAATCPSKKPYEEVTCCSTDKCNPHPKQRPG
Chain of Albumin (Bos taurus) (P02769 whole entry, looked up): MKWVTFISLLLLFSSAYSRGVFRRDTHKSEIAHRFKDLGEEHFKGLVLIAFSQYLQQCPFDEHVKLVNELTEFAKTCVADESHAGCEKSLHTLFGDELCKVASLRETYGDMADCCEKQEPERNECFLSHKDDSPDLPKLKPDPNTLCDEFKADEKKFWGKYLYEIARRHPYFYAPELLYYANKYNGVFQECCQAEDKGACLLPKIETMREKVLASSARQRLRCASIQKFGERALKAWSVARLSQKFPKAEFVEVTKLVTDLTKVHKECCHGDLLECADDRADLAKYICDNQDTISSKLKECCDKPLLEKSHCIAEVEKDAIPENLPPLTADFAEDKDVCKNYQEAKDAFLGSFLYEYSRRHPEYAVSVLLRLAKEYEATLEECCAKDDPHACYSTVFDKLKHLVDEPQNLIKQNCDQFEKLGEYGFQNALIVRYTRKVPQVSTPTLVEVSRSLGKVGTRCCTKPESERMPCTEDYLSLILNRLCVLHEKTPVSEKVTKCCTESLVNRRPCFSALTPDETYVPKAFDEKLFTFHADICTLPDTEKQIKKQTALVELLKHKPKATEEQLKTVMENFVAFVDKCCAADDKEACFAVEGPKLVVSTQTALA

Consider `CCN(CC)c1ccc(N2CC=CC34O[C@@H]5/C=C\CCC(C)OC(=O)C5[C@H]3C(=O)N(C(C)CO)[C@@H]4C2=O)cc1` (stereo not given in full), for which the composite z-score in assay [1] was -0.344; in [3], -0.292; in assay [4] it was -0.847; in [5] it was -1.66; in assay [6], -0.0346; in assay [7] it was -0.0709. The composite z-score in assay [8] was -0.318; in [9], 0.187; in assay [10], -1.04; with Albumin (Bos taurus), -0.739; in assay [12], -0.24; in [13], -0.148. Besides, the composite z-score in assay [14] is 0.42; in [15], -0.175; in assay [16], -0.165; in the assay on Sam68 (KHDRBS1), -0.0199; in assay [17], 0.142; in assay [18] it was -1.09. The same compound had a z-score in assay [2] of 0.0645. The composite Z-score in assay [11] was 0.451 (inactive).

On to `CCCCC(=C=CC[C@H](O)c1ccc(OCCO)cc1)C[C@H](O)c1cc(Cl)cc(Cl)c1O`, for which the composite z-score was 0.584 in assay [1]; 0.0916 in assay [3]; 0.0258 in [4]; -0.0211 in assay [5]; -0.198 in assay [6]; -0.153 in assay [7]. Also, the composite z-score in assay [8] was 0.452; in assay [9], 0.849; in [10], 0.779; in the assay with Albumin (Bos taurus) it was 0.377; in assay [12] it was -0.0178; in assay [13], -0.133. Besides, the composite z-score was determined as 0.456 in assay [14]; 0.271 in assay [15]; 0.163 in [16]; 0.805 in the assay with Sam68 (KHDRBS1); 0.44 in assay [17]; 0.72 in assay [18]. For the same compound, the z-score in [2] was -1.63. Further, the composite Z-score in assay [11] was 0.671 (inactive).

For `O=C1O[C@H](c2ccccc2)[C@H](c2ccccc2)N2[C@H]1[C@@H](C(=O)O)[C@]1(C(=O)Nc3ccc(C#CC4(O)CCCCCC4)cc31)[C@H]2c1ccc(O)cc1`, the composite z-score in [1] is 0.628; in assay [3], -0.114; in assay [4] it was 0.277; in assay [5], 0.431; in [6], -0.124; in assay [7], 0.0611. Further, the composite z-score in [8] was -0.291; in [9], -0.0781; in assay [10] it was -0.0118; in the assay with Albumin (Bos taurus), 0.143; in assay [12] it was -0.15; in assay [13], -0.0999. In addition, the composite z-score in assay [14] is 0.811; in assay [15], 0.609; in assay [16] it was 0.0189; in the assay with Sam68 (KHDRBS1), 0.553; in assay [17], 0.224; in [18] it was 0.437. This compound had a z-score in [2] of -0.772. Besides, the composite Z-score in [11] was 0.25 (inactive).

For the compound `COc1cc2c(cc1O)C(c1ccc(CN3CCCC3)cc1)N(C)CC2` (stereo not given), the composite z-score in [1] is -1.7; in [3], 0.351; in [4], 0.571; in [5] it was 0.673; in assay [6], -0.173; in assay [7] it was -0.359. Besides, the composite z-score is 0.452 in assay [8]; -0.862 in assay [9]; 0.0735 in [10]; 0.462 with Albumin (Bos taurus); -0.173 in [12]; -0.127 in [13]. In addition, the composite z-score in [14] is 0.359; in [15], -0.138; in assay [16], 2.24; in the assay with Sam68 (KHDRBS1), -0.645; in [17] it was -1.26; in [18], 0.113. In addition, the z-score in [2] is -1.02. The composite Z-score in assay [11] is 0.142 (inactive).

Take `CC(C)CNC(=O)[C@@]1(C)c2ccccc2C(=O)N(Cc2cc(C(F)(F)F)cc(C(F)(F)F)c2)[C@H]1c1ccc(CO)cc1`: the composite z-score in [1] was 0.267; in [3], -0.557; in assay [4], -0.438; in [5], 0.507; in assay [6], -0.175; in assay [7], -0.291. The composite z-score is -0.318 in assay [8]; 0.0492 in assay [9]; -0.0153 in assay [10]; 0.184 with Albumin (Bos taurus); -0.242 in assay [12]; -0.111 in assay [13]. In addition, the composite z-score in [14] is 0.72; in [15], 0.79; in assay [16] it was -0.205; in the assay on Sam68 (KHDRBS1), 0.108; in assay [17], -0.307; in [18], 0.0758. Besides, in [2], the z-score is -0.447. The composite Z-score in assay [11] was 0.635 (inactive).
